# How the values were obtained:
# Assay in all cases: DAPPL (digital affinity profiling via proximity ligation, sequencing); 10 mM Tris-HCl pH 7.5, 50 mM NaCl, 1 mM DTT, 4% glycerol, room temperature, 30 min; GST-TFs on glutathione beads, 16-mer random dsDNA library, 0.1% formaldehyde crosslink after washing; high values mean tight binding
# [1] = target: T1, FLI1 (Homo sapiens, UniProt Q01543 1-452); conditions: protein: recombinant; tags: N-terminal GST; dsDNA, one strand shown
# T1 sequence: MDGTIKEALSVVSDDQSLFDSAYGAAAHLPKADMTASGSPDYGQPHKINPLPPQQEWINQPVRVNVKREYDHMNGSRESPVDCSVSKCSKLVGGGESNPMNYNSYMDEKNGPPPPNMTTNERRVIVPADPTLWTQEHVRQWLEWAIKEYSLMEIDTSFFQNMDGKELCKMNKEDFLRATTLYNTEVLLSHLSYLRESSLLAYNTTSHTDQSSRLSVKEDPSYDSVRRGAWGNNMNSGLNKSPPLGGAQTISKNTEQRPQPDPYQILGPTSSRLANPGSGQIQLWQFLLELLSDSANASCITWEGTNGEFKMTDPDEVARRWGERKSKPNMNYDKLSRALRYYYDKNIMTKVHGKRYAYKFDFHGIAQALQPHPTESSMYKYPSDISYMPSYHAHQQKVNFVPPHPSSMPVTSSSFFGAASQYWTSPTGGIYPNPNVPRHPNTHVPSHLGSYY
# Summary of the method: (§1)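 Sequencing on an Illumina NextSeq500 followed washing, crosslinking with 0.1% formaldehyde, proximity ligation (BsaI/T4 ligase, 1 h, 37 °C) and PCR amplification of pools that had been incubated for 30 min at room temperature with 200 nmole of a random double-stranded 16-mer DNA library in Tris/NaCl/DTT/glycerol buffer. Each pool held DNA-barcoded human transcription factors, expressed in yeast as GST fusions and captured on glutathione beads, plus a tag-only sample. Binding signal is a hexamer's read frequency for a factor divided by its frequency in the tag-only sample.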
# [2] = target: T2, ELK1 (Homo sapiens, UniProt P19419 1-428); conditions: protein: recombinant; tags: N-terminal GST; dsDNA, one strand shown
# T2 sequence: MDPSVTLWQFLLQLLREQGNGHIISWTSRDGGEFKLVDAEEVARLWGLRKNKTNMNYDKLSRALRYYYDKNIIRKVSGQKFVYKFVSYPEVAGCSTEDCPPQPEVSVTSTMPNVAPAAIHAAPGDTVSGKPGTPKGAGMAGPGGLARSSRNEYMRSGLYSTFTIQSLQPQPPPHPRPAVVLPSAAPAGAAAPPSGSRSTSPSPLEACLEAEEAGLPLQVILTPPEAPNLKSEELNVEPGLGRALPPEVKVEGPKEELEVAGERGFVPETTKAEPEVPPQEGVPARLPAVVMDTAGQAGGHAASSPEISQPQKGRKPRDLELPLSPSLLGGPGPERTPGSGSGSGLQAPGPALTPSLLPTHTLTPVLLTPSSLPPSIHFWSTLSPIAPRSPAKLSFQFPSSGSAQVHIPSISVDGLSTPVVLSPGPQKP
# Summary of the method: as §1
# [3] = target: T3, GABPA (Homo sapiens, UniProt Q06546 1-454); conditions: protein: recombinant; tags: N-terminal GST; dsDNA, one strand shown
# T3 sequence: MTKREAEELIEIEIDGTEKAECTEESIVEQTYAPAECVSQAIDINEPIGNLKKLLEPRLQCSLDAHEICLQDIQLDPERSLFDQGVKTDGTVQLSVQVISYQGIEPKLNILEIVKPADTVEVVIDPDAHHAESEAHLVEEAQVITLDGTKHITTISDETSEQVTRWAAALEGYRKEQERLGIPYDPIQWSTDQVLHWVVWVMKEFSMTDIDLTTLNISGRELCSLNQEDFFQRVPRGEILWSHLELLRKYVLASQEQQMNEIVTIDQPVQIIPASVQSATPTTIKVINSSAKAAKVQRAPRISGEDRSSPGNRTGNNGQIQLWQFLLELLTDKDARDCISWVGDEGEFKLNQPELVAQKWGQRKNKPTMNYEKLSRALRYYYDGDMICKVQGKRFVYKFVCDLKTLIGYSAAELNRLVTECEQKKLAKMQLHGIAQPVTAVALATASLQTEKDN
# Summary of the method: as §1
# [4] = target: T4, ERG (Homo sapiens, UniProt P11308 1-479); conditions: protein: recombinant; tags: N-terminal GST; dsDNA, one strand shown
# T4 sequence: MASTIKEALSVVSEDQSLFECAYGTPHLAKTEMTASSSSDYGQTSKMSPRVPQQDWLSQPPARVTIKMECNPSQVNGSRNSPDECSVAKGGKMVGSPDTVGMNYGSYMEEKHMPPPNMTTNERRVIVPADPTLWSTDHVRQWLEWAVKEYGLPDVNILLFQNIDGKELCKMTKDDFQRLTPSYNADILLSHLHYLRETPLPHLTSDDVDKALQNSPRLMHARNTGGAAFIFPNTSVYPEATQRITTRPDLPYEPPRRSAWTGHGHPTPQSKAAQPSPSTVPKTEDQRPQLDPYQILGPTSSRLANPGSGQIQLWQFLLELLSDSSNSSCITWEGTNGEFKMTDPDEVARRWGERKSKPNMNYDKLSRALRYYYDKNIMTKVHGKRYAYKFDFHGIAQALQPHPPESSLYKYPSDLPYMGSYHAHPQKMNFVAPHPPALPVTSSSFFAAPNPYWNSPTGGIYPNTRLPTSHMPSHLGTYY
# Summary of the method: as §1
# [5] = target: ELF1 (Homo sapiens, UniProt P32519 1-619); conditions: protein: recombinant; tags: N-terminal GST; dsDNA, one strand shown
# Summary of the method: as §1
# [6] = target: T5, EHF (Homo sapiens, UniProt Q9NZC4 1-300); conditions: protein: recombinant; tags: N-terminal GST; dsDNA, one strand shown
# T5 sequence: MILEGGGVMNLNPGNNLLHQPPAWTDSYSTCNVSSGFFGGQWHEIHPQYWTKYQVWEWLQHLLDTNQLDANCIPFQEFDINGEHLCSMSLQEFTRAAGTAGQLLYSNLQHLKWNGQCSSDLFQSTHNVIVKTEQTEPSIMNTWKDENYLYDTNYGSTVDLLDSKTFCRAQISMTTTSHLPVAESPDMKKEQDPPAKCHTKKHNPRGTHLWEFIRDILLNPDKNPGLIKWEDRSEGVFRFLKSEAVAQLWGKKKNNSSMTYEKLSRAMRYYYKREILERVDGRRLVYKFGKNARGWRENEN
# Summary of the method: as §1
# [7] = target: SPI1 (Homo sapiens, UniProt P17947 1-270); conditions: protein: recombinant; tags: N-terminal GST; dsDNA, one strand shown
# Summary of the method: as §1
# [8] = target: SPIB (Homo sapiens, UniProt Q01892 1-262); conditions: protein: recombinant; tags: N-terminal GST; dsDNA, one strand shown
# Summary of the method: as §1
# [9] = target: T6, ELK3 (Homo sapiens, UniProt P41970 1-407); conditions: protein: recombinant; tags: N-terminal GST; dsDNA, one strand shown
# T6 sequence: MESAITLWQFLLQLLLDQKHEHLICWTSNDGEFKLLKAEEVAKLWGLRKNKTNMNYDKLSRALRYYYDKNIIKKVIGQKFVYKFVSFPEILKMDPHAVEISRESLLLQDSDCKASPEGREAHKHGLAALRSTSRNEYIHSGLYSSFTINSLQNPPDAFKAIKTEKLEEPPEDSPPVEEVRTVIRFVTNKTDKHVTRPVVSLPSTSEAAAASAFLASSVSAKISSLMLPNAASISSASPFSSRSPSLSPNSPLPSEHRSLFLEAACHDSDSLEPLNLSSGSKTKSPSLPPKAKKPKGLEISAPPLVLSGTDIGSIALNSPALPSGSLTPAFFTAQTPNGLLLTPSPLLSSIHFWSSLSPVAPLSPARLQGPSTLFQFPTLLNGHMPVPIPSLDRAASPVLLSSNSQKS
# Summary of the method: as §1
# [10] = target: T7, FEV (Homo sapiens, UniProt Q99581 1-238); conditions: protein: recombinant; tags: N-terminal GST; dsDNA, one strand shown
# T7 sequence: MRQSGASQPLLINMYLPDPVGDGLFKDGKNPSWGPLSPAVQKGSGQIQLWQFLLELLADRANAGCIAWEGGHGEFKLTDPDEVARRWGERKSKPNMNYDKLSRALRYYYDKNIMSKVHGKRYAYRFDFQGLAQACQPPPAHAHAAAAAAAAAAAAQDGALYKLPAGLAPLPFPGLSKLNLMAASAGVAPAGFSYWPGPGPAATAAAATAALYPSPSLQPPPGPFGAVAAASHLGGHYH
# Summary of the method: as §1
# [11] = target: ETV5 (Homo sapiens, UniProt P41161 1-510); conditions: protein: recombinant; tags: N-terminal GST; dsDNA, one strand shown
# Summary of the method: as §1
# [12] = target: HSF1 (Homo sapiens, UniProt Q00613 1-529); conditions: protein: recombinant; tags: N-terminal GST; chain copies: 3; dsDNA, one strand shown
# Summary of the method: as §1
# [13] = target: T8, SPIC (Homo sapiens, UniProt Q8N5J4 1-248); conditions: protein: recombinant; tags: N-terminal GST; dsDNA, one strand shown
# T8 sequence: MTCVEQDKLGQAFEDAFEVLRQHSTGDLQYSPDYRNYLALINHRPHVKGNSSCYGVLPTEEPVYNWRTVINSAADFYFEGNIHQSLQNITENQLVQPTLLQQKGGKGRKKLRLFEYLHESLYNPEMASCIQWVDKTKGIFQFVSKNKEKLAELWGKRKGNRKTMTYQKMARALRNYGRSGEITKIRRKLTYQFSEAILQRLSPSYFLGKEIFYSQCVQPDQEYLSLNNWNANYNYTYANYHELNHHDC
# Summary of the method: as §1
# [14] = target: ELF4 (Homo sapiens, UniProt Q99607 1-663); conditions: protein: recombinant; tags: N-terminal GST; dsDNA, one strand shown
# Summary of the method: as §1
# [15] = target: T9, ELK4 (Homo sapiens, UniProt P28324-2 1-405); conditions: protein: recombinant; tags: N-terminal GST; dsDNA, one strand shown
# T9 sequence: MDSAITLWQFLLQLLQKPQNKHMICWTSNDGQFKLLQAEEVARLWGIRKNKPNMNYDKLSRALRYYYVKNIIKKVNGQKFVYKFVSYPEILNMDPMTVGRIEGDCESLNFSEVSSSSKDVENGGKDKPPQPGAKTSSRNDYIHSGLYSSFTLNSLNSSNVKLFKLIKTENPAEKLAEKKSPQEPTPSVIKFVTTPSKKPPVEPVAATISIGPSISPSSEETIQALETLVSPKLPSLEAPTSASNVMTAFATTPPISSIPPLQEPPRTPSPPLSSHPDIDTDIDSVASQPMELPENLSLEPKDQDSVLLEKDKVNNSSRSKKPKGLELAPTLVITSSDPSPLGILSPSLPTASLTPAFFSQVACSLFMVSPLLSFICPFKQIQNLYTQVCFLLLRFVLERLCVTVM
# Summary of the method: as §1
# [16] = target: T10, ETV2 (Homo sapiens, UniProt O00321 1-342); conditions: protein: recombinant; tags: N-terminal GST; dsDNA, one strand shown
# T10 sequence: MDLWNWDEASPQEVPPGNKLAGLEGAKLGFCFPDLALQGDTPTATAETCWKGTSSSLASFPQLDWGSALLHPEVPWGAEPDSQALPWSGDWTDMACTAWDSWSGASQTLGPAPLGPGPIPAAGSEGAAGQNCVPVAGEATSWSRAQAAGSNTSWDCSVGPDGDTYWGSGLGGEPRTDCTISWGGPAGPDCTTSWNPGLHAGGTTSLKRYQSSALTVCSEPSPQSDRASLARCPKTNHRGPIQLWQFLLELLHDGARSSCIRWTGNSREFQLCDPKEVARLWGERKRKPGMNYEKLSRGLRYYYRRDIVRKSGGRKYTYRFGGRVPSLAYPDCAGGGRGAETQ
# Summary of the method: as §1
# [17] = target: T11, ELF3 (Homo sapiens, UniProt P78545 1-371); conditions: protein: recombinant; tags: N-terminal GST; dsDNA, one strand shown
# T11 sequence: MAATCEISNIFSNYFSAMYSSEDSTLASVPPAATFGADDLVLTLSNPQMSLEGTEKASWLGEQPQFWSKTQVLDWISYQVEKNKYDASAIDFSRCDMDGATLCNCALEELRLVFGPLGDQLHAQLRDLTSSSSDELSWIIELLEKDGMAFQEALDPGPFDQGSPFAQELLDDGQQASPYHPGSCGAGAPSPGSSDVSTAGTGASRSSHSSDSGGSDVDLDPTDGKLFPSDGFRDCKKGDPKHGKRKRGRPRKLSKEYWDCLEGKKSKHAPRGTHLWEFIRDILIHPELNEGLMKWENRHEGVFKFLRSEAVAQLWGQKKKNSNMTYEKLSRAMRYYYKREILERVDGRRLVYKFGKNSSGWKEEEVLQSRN
# Summary of the method: as §1
# [18] = target: CRX (Homo sapiens, UniProt O43186 1-299); conditions: protein: recombinant; tags: N-terminal GST; dsDNA, one strand shown
# Summary of the method: as §1
# [19] = target: ETV1 (Homo sapiens, UniProt P50549 1-477); conditions: protein: recombinant; tags: N-terminal GST; dsDNA, one strand shown
# Summary of the method: as §1
# ELF1, sequence (P32519 whole entry): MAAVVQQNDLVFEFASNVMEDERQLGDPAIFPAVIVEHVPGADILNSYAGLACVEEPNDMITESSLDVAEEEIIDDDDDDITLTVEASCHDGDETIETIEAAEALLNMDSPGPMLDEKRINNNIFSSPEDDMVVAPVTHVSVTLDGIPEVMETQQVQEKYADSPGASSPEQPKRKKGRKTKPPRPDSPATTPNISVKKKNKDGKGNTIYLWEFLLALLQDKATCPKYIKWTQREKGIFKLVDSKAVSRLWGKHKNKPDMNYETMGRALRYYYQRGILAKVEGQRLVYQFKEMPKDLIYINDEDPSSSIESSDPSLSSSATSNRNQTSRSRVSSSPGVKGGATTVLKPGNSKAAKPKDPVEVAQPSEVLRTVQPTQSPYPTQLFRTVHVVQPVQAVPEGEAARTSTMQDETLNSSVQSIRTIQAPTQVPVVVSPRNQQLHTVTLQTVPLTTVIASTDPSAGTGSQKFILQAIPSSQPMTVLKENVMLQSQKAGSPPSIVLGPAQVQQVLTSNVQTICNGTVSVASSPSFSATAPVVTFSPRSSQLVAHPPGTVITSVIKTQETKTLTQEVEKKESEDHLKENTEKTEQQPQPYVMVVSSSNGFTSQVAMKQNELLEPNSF
# ELF4, sequence (Q99607 whole entry): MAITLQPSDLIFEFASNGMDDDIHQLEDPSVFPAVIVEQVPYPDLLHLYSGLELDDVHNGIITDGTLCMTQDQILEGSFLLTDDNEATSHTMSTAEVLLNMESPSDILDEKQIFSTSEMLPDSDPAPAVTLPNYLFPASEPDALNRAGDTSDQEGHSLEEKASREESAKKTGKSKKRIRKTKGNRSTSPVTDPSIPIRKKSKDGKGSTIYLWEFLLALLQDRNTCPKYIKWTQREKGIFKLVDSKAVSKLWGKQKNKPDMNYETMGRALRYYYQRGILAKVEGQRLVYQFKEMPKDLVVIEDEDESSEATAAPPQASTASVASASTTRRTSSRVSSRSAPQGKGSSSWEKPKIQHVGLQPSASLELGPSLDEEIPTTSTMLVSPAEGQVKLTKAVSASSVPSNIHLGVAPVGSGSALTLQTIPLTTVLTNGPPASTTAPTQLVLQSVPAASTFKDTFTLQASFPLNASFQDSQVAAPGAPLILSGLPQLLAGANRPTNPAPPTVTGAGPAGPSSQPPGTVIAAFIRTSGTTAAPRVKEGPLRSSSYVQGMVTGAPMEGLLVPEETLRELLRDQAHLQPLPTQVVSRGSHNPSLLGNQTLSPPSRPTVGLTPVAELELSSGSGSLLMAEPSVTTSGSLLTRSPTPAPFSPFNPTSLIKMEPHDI
# HSF1, sequence (Q00613 whole entry): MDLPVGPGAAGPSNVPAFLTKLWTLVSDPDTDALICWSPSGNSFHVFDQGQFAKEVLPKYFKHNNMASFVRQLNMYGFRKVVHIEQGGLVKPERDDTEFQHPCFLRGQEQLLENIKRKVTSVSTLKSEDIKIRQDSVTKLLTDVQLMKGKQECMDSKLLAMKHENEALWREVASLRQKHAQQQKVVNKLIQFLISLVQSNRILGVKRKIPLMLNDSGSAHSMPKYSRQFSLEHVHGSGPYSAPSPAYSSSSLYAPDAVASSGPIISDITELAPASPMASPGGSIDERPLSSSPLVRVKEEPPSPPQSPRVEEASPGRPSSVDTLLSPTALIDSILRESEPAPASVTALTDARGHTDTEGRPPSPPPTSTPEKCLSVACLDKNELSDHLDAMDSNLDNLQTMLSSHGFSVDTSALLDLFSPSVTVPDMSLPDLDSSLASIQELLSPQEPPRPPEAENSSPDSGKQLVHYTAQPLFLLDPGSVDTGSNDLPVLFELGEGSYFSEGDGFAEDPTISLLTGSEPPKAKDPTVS
# ETV1, sequence (P50549 whole entry): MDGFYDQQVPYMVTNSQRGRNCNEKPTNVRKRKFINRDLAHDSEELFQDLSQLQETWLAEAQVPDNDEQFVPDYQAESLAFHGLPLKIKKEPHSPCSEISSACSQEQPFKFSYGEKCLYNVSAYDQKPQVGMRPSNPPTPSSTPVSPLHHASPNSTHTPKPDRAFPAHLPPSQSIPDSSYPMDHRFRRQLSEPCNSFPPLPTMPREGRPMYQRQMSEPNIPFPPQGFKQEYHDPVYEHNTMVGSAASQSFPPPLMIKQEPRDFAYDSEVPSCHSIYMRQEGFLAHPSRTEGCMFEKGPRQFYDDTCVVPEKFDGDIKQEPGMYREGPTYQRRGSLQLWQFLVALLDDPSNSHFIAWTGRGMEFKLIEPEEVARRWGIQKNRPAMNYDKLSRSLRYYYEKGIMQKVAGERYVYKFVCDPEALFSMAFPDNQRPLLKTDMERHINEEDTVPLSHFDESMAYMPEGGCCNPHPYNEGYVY
# CRX, sequence (O43186 whole entry): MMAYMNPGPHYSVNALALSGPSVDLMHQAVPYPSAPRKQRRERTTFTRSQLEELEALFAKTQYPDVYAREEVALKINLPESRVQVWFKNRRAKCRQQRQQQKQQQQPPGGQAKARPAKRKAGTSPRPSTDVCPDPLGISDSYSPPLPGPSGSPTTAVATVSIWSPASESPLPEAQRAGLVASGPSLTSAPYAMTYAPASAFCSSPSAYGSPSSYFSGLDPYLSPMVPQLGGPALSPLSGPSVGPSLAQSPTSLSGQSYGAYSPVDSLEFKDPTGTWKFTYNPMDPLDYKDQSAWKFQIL
# ETV5, sequence (P41161 whole entry): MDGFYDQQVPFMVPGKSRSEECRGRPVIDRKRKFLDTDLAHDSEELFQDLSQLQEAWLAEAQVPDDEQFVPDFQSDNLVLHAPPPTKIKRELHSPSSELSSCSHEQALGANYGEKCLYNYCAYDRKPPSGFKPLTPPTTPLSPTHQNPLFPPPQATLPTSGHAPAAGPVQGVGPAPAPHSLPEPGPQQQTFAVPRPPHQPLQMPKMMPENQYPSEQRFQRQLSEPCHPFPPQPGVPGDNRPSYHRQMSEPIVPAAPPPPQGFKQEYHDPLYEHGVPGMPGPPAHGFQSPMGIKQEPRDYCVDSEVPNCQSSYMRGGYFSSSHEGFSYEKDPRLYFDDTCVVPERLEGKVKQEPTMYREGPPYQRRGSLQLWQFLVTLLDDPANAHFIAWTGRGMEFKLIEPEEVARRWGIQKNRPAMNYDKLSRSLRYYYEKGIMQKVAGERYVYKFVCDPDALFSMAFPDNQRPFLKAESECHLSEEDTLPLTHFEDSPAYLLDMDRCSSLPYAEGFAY
# SPIB, sequence (Q01892 whole entry): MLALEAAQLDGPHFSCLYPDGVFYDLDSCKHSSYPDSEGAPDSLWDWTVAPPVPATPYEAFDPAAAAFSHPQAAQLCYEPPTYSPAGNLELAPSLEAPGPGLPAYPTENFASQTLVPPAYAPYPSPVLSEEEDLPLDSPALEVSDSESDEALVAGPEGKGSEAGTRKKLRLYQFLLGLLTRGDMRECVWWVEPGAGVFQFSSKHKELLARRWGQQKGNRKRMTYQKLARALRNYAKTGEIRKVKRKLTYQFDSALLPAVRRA
sequence,measurement,setting,value
TATTTG,binding signal,[1],"1.52 fold enrichment (6-mer frequency, TF over GST control)"
same,binding signal,[2],"1.41 fold enrichment (6-mer frequency, TF over GST control)"
same,binding signal,[3],"1.43 fold enrichment (6-mer frequency, TF over GST control)"
same,binding signal,[4],"1.47 fold enrichment (6-mer frequency, TF over GST control)"
same,binding signal,[5],"1.35 fold enrichment (6-mer frequency, TF over GST control)"
same,binding signal,[6],"1.45 fold enrichment (6-mer frequency, TF over GST control)"
same,binding signal,[7],"1.46 fold enrichment (6-mer frequency, TF over GST control)"
same,binding signal,[8],"1.46 fold enrichment (6-mer frequency, TF over GST control)"
same,binding signal,[9],"1.39 fold enrichment (6-mer frequency, TF over GST control)"
same,binding signal,[10],"1.39 fold enrichment (6-mer frequency, TF over GST control)"
same,binding signal,[11],"1.47 fold enrichment (6-mer frequency, TF over GST control)"
same,binding signal,[12],"1.43 fold enrichment (6-mer frequency, TF over GST control)"
same,binding signal,[13],"1.25 fold enrichment (6-mer frequency, TF over GST control)"
same,binding signal,[14],"1.3 fold enrichment (6-mer frequency, TF over GST control)"
same,binding signal,[15],"1.26 fold enrichment (6-mer frequency, TF over GST control)"
same,binding signal,[16],"1.27 fold enrichment (6-mer frequency, TF over GST control)"
same,binding signal,[17],"1.45 fold enrichment (6-mer frequency, TF over GST control)"
same,binding signal,[18],"1.71 fold enrichment (6-mer frequency, TF over GST control)"
same,binding signal,[19],"1.4 fold enrichment (6-mer frequency, TF over GST control)"

# — article PMC7862700, “An all-to-all approach to the identification of sequence-specific readers for epigenetic DNA modifications on cytosine”
